GCN5L2 inh: blocks human GCN5L2 histone acetyltransferase; Potency, µM (top dose mostly 58.9 µM), without a hit: at the highest dose activity change, negative = inhibition, hits mostly inhibitors; Q92830; 390,000 compounds, 0.21% hits; GCN5L2 HAT assay, ThioGlo1 CoA-SH fluorescence; AID 504327; further: potency means the concentration at half of the fitted maximal effect; on the % scale 0 is the no-effect control and ±100 the full control effect
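Free CoA generated was detected with ThioGlo1 (50uM) fluorescence at Ex340nm/Em540nm, read immediately and after 20 min at room temperature. Enzyme, 20 nM in HEPES pH 7.5 buffer, saw compounds 15 min before adding 75uM H3(1-25) peptide and 70uM acetyl-CoA.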
BAZ2B block: BAZ2B (human) inhibition; Q9UIF8; AlphaScreen BAZ2B-H3K14Ac peptide displacement; Potency, µM (series often up to 114 µM), inactives show at the highest dose activity change, negative = inhibition, hits mostly inhibitors; 360,000 compounds, 4.4% hits; AID 504333; further: potency means the concentration at half of the fitted maximal effect; on the % scale 0 is the no-effect control and ±100 the full control effect; nearly all actives have a fitted effect of over 60% in size
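Compounds, titrated to a top concentration of 110 uM, were incubated 30 min at room temperature with preformed BAZ2B/acetyl-K14 H3 peptide complex (50 nM each). Proximity signal was measured by AlphaScreen after 20 min with beads.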
JMJD2A Tudor: JMJD2A Tudor domain (human) inhibition; AID 504339; 390,000 compounds, 4.4% hits; Potency, µM (highest dose often 114 µM), inactives show at the top dose activity change, negative = inhibition, actives largely listed as inhibitors; AlphaScreen JMJD2A-Tudor / H3K4me3 peptide binding; O75164; further: potency means the concentration at half of the fitted maximal effect; on the % scale 0 is the no-effect control and ±100 the full control effect; nearly all actives have a fitted effect of over 50% in size
PLK1 PBD inh: inhibitors of human PLK1 polo-box domain binding; Plk1 PBD binding of FITC phosphopeptide, fluorescence polarization; Potency, µM, inactives show max response, negative = inhibition, hits mostly inhibitors; 360,000 compounds, 2.8% hits; P53350; further: potency means the concentration at half of the fitted maximal effect; series mostly up to about 57 µM; on the % scale 0 is the no-effect control and ±100 the full control effect; nearly all actives have a fitted effect of over 65% in size
PI5P4K alpha inh: inhibitors of human PI5P4K alpha. PI5P4Kalpha enzyme, ADP-Glo luminescence, 60 min; active compounds read low. max response, %. 330,000 compounds, 1.2% hits. AID 652105; active means max response of -50% or lower; inconclusive means between -30% and -50%; inactive means -30% or higher; further: value at the top dose of about 77 µM; on the % scale 0 is the no-effect control and ±100 the full control effect
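PI5P4Kalpha ADP-Glo assay; 5 microM ATP final; 60 min RT reaction; HEPES pH 7.4/EGTA/CHAPS, 5% DMSO; controls lacking substrate or enzyme; luminescent end-point.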
HP1b binding inh: HP1-beta chromodomain-methylated histone interaction inhibition; P83916; AlphaScreen HP1-beta / biotin-H3K9me3 peptide binding; Potency, µM (doses to about 114 µM), inactives show at the highest dose activity change, negative = inhibition, usual class: inhibitors; 390,000 compounds, 0.56% hits; further: potency means the concentration at half of the fitted maximal effect; nearly all actives have a fitted effect of over 70% in size
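AlphaScreen: HP1-beta (50 nM) preformed 30 min with biotin-H3(1-18)K9me3 peptide (50 nM) in PBS pH 7.4, 0.01% Tween-20. Compound added for 30 min at RT, then streptavidin donor/nickel chelate acceptor beads (10 ug/mL) for 30 min.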
ADP-Glo counter: counter-screen for PI5P4K inhibitors: ADP-Glo detection interference, no enzyme; Potency, µM (top dose mostly 76.9 µM), for the others: at the highest dose activity change, negative = inhibition, most hits filed as inhibitors; AID 743285; shares compounds with PI5P4K alpha inh; ADP-Glo detection counter-screen, luciferase luminescence, no enzyme; 1,100 tested, under 10 active
An asterisk follows results filed as active; ? = inconclusive; nt = not tested or not shown; [ ] = another dose, or the depositor's remark. Sampled rows, rich in hits. Any-hit rate of the full collection: about 7%. Unless noted, the call rests on the fitted dose curve; in most records, active means well fitted curve in the direction sought with a large enough effect; inconclusive means small, poorly fitted or top-dose-only effect, or another doubt; inactive means no such curve, though single readings can be large; an effect the other way counts as inactive or inconclusive.

SMILES	GCN5L2 inh	BAZ2B block	JMJD2A Tudor	PLK1 PBD inh	PI5P4K alpha inh	HP1b binding inh	ADP-Glo counter
CCOC(=O)c1ccc(NC(=O)COc2ccc(S(=O)(=O)NC(C)CC)cc2)cc1 (centres undefined)	-4.7%	46.4%[57.1 µM]	-13.5%	-3.6%	0.4	14.9%	nt
COC(=O)CNC(=O)C1Cc2ccccc2CN1S(=O)(=O)c1cccs1 (centres undefined)	-1.5%	0.5%	9.3%	0.6%	-4.6	6.2%	-3.9%
Cc1cc(C)c(C)c(S(=O)(=O)N2CCN(c3ccc(O)cc3)CC2)c1C	-16.7%	nt	?	-0.6%	20.6	?	nt
Cc1cc2nc(NC(=O)C3(C)CCN3C(=O)C(C)C)[nH]c2cc1C (centres undefined)	nt	nt	nt	-10.0%	?	nt	-13.0%
CCOc1ccc(N(CC(=O)N/N=C/c2ccccn2)S(=O)(=O)c2ccc(Cl)cc2)cc1	-7.9%	-1.7%	-35.8%	-2.0%	3.5	37.1%	nt
O=C(NCc1ccc2c(c1)OCO2)c1cc2ncc(Br)cn2n1	-13.3%	?	?	-17.4%	-65.2*	3.6%	-3.7%
NS(=O)(=O)c1ccc(NC(=O)C2Cc3ccccc3CN2C(=O)c2ccco2)cc1 (centres undefined)	-20.9%	50.1µM*	39.8µM*	-28.2%	-87.3*	?	3.1%
O=C(NCc1ccco1)c1ccc(S(=O)(=O)N2CCOCC2)cc1	-28.4%	79.4µM*	?	?	-53.4*	?	-0.2%
CCCCC1=CC2=C(c3ccco3)C(=O)C(C)(OC(=O)c3ccc(OC)cc3)C(=O)C2=CN1Cc1ccccc1 (centres undefined)	-19.0%	?	?	-27.0%	-71.5*	14.8%	-2.0%
CC(C)c1ccc(/C=C2\SC(=S)N(CCC(=O)NCCCn3ccnc3)C2=O)cc1	-25.6%	?	?	-19.3%	5.8	2.2%	nt
COc1ccccc1CNc1nc(NCCOc2ccccc2)c2sccc2n1	nt	nt	nt	-5.5%	nt	nt	-6.5%
CC(=N)c1c(O)c2ccccc2oc1=O	0.3%	-17.5%	-7.7%	-5.6%	1.5	19.0%	nt
CCCCN(Cc1ccccc1)C(=O)c1oc(=O)c2ccccc2c1-c1ccc(C)cc1	-11.1%	nt	-13.0%	nt	nt	29.5%	nt
CC(C)NC1(C(N)=O)CCNCC1	nt	nt	6.2%	1.1%	3.6	18.5%[57 µM]	nt
CCOc1ccc2[nH]c(=O)c(C(c3nnnn3Cc3ccco3)N3CCCC(C)C3)cc2c1 (centres undefined)	-6.5%	?	-32.8%	?	-54.1*	-1.5%	4.1%
COc1ccccc1CNc1nc(NCc2ccccc2OC)c2sccc2n1	nt	nt	nt	-1.3%	nt	nt	-3.7%
O=C(Nc1ccc(Cl)cc1)Nc1ccccc1CC[N+](=O)[O-]	-2.4%	-28.3%	22.4µM*	3.36µM*	-78.9*	-7.7%	-3.3%
CC1CC(CC(=O)Nc2nc(-c3ccccc3)cs2)C(=O)O1 (centres undefined)	-8.7%	-14.3%	-6.2%	-18.1%	-1.0	18.9%	nt
Cc1cccc(-n2c(SCC(N)=O)nc3c(c2=O)C2(CCCC2)Cc2ccccc2-3)c1	-11.4%	-36.5%	?	-10.5%	-56.2*	-27.7%	-4.1%
CCCCNC(=O)C1(C)CCC(=O)N1c1cc(C(C)(C)C)nn1C (centres undefined)	nt	nt	nt	-3.8%	4.4	nt	2.2%
COc1ccc(N(C(=O)C2CSC(=O)C2)C(C(=O)NC(C)(C)C)c2ccncc2)cc1 (centres undefined)	?	6.5%	-9.5%	-5.1%	-78.5*	27.6%	2.2%
O=C(Nc1cccc(Cl)c1)Nc1ccc2nccnc2c1	-1.8%	-21.9%	3.2%	1.3%	-7.4	31.5%	nt
O=S(=O)(c1ccccc1)c1nc(-c2ccco2)oc1N1CCCCCC1	-27.7%	39.8µM*	-30.8%[11.4 µM]	7.52µM*	-52.8*	8.91µM*	-10.3%
